Hits are enriched below; roughly 3.1% of the tested compounds scored in any of these assays.
Mcl1-Noxa inh – Mcl-1/Noxa interaction inhibition. inhibition, % at 21.7 µM. TR-FRET Mcl-1/Noxa peptide binding, 2 h. 1.5% of 220,000 active. Q07820;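 active = compounds that cut the protein-peptide binding signal by more than 50% relative to plate controls in a single-dose test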;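 note: His-tagged Mcl-1 with rhodamine Noxa BH3 peptide and terbium anti-His antibody; 0% = Mcl-1 plus Noxa peptide wells and 100% = peptide-only wells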
Target sequence (Q07820 whole entry, looked up): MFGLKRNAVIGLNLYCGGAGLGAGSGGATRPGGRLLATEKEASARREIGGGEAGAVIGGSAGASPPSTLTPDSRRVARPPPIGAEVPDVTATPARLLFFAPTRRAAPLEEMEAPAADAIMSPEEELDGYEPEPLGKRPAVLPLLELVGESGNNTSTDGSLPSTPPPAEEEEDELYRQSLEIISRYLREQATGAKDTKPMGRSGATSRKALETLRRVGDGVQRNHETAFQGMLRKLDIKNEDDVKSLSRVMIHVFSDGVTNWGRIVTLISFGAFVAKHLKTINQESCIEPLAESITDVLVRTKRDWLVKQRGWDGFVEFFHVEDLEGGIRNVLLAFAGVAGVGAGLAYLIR
Mcl1 Bid PPI – Mcl-1/Bid interaction inhibition; inhibition, % at 21.7 µM; TR-FRET Mcl-1/Bid-Dy647 peptide binding, 1536-well; 0.97% of 220,000 active; Q07820; AID 1021;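 active = compounds that cut the binding signal by more than half at the single screening dose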;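 note: His-tagged Mcl-1 with europium anti-His antibody binding Bid BH3 peptide; 0% = Mcl-1 plus peptide wells and 100% = peptide-only wells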
14-3-3 Bad inh – disrupts binding of bovine 14-3-3 zeta to phospho-Bad peptide; P63103; TR-FRET 14-3-3zeta/Dy647-pBad peptide displacement, 1 h; inhibition, % at 21.7 µM; 0.71% of 220,000 active; AID 781;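 active = inhibition above about 70%, limit read from the data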;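 note: 0% = full 14-3-3 plus peptide FRET controls and 100% = background without 14-3-3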
Target sequence (P63103 whole entry, looked up): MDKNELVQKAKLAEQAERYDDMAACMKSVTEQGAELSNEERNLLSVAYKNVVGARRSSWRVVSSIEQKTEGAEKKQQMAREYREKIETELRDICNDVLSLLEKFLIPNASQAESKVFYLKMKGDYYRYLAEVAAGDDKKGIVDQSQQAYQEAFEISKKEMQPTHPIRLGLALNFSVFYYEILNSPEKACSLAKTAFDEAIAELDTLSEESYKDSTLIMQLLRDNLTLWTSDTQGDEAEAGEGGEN
Mcl-1 Bim block – human Bim-Mcl-1 interaction inhibition. Q07820. Bead-based flow cytometry, Bim peptide-Mcl-1 binding. inhibition, % at 10 µM. 0.1% of 190,000 active; in the data active = inhibition above about 40%;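 note: 0% = no compound tracer wells and 100% = peptide blocker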
NCF1 inh – p47phox (human) inhibition; P14598; p47phox/p22phox peptide binding, fluorescence polarization, 2 h; inhibition, % at 24.7 µM; 0.53% of 220,000 active; AID 1274;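 active = inhibition above about 30%, limit read from the data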;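 note: 0% = p47phox with labelled peptide and 100% = labelled peptide alone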
The depositor's hits bear a star; nt = no result shown.

SMILES | Mcl1-Noxa inh | Mcl1 Bid PPI | 14-3-3 Bad inh | Mcl-1 Bim block | NCF1 inh
N/C(=N/O)c1ccccc1N1CCC(Cc2ccccc2)CC1 | 4 | -20 | -6 | 1 | 4
CCCN1CCN(C(=S)Nc2ccccc2C(F)(F)F)CC1 | 0 | -27 | 2 | -7 | -3
O=C(CNC(=O)c1ccco1)NCC(=O)OCc1ccccc1Br | -14 | -12 | -13 | 43* | 0
CC1=CN2C(=N)/C(=C/c3ccco3)C(=O)N=C2S1 | 26 | -30 | -4 | -2 | -21
COc1ccc(NCC(=O)N/N=C/c2cc([N+](=O)[O-])ccc2N2CCCC2)cc1 | 28 | -49 | -8 | 0 | -5
C/C(=N\NC(=O)COc1ccc(C(C)(C)C)cc1)c1ccc2c(c1)OCCO2 | 5 | -4 | 4 | 65* | -5
CN(C)S(=O)(=O)c1cccc(NC(=O)COC(=O)c2ccc3c(c2)OCO3)c1 | 18 | -21 | -10 | -5 | -4
CC(=O)C1=C(C)NC(SCC(N)=O)=C(C#N)C1c1cccnc1 (stereo not drawn) | 32 | 97* | -9 | 2 | -5
Cc1ccc(-n2nnnc2C(Cl)(Cl)c2nnnn2-c2ccc(C)cc2)cc1 | 53* | -30 | 16 | -9 | -2
COc1cccc(/C=C2/SC(=O)N(C)C2=O)c1OCc1ccc(C(=O)O)cc1 | 3 | -19 | -7 | 67* | 3
Cc1ccc([N+](=O)[O-])cc1NC(=O)Cc1cccs1 | 56* | -21 | 56 | 0 | -5
C/C(=N\NC(=O)c1cc2ccccc2cc1O)c1cc2ccccc2o1 | 10 | -32 | -11 | nt | -16
Cc1cc(F)c(F)c(C(=O)N2CCN(C)CC2)c1Cl | 16 | -3 | 1 | 0 | 2
COc1cccc(Nc2nnc(SCC(=O)Nc3sccc3C(N)=O)s2)c1 | 60* | 4 | 60 | 0 | -35
CCOc1cc(C(=O)Nc2ccc(N3CCOCC3)cc2)cc(Br)c1OC | 61* | -25 | 10 | 0 | -10
O=C(CCC(=O)OCc1ccc([N+](=O)[O-])cc1)Nc1ccccc1Cl | 15 | 5 | 9 | 2 | 9
NC(=O)C1CCN(Cc2nc3ccccc3c(=O)[nH]2)CC1 | -14 | -29 | 9 | 2 | 33*
CN(CCOc1ccc(NS(C)(=O)=O)cc1)CCc1ccc(NS(C)(=O)=O)cc1 | 1 | 84* | 0 | 1 | -10
O=C(NNc1c2ccccc2nc2ccccc12)c1ccc(O)cc1O | 68* | 55* | 14 | -1 | -46
N#Cc1c(-c2ccccc2)cc(-c2ccco2)c(C#N)c1N | 74* | 14 | 12 | -1 | -54
COc1ccc2cc(-c3[nH]ncc3CN3CCCN(c4ccccc4)CC3)ccc2c1 | 22 | -31 | -9 | -2 | -5
O=[N+]([O-])c1cc(S(=O)(=O)N2CCCCC2)ccc1NCCCN1CCOCC1 | 54* | -13 | -2 | 0 | 4
CC(C)NC(=O)COC(=O)c1ccc(Oc2ccccc2)cc1 | -13 | 1 | -2 | -2 | -8
CCOC(=O)CSc1nc(C2CC2)cc(-c2ccc(Cl)cc2)c1C#N | 3 | 97* | 6 | -4 | -7
Cc1ccc(/C=C/C(=O)N2CCc3ccccc32)o1 | 61* | -89 | 1 | -5 | -38
SMILES | Mcl1-Noxa inh | Mcl1 Bid PPI | 14-3-3 Bad inh | Mcl-1 Bim block | NCF1 inh
CCOC(=O)C1CCCN(C(=O)CSCc2ccccc2)C1 (stereo not drawn) | -2 | -7 | 84* | -2 | -7
CCOC(=O)N1CCC(NC(=O)c2ccc3c(c2)sc2nc(-c4ccccc4)cn23)CC1 | -17 | -32 | nt | -2 | -17
O=C(Cn1nc(C(F)(F)F)c2c1CCCC2)NCc1ccco1 | -2 | 98* | 3 | 1 | -12
CCCn1c(C(C)NC(=O)c2ccccc2)nc2ccccc21 (stereo not drawn) | -1 | 2 | -6 | nt | 7
COc1ccc(C(=O)CSc2n[nH]c(C)n2)cc1[N+](=O)[O-] | -2 | -19 | -3 | 0 | -10
COc1ccc(CN2CCN(C(=O)CN3C(=O)C4C5C=CC(C5)C4C3=O)CC2)c(OC)c1OC (stereo not drawn) | 16 | -4 | -4 | -4 | -2
CCCN1C=CC(=C/C=C(\C#N)C(=O)OCC)C=C1 | -14 | -49 | 13 | -5 | -8
CN1CCc2cccc3c2[C@@H]1Cc1ccc(O)c(O)c1-3 | 92* | 9 | 26 | 10 | 25
CC1C(=O)N(c2ccc(S(=O)(=O)N(C)C)cc2)C1(/C=C/c1ccccc1)C(=O)NC1CCCC1 (stereo not drawn) | 3 | -21 | 4 | -1 | -9
COc1ccccc1NC(=O)CSCC(N)=O | -15 | 6 | 4 | -4 | -7
CCC(CC)C(=O)NCc1ccc(OC)cc1 | -12 | -2 | 76* | 0 | -4
COc1ccc(/C=C2\SC(=S)NC2=O)cc1OS(=O)(=O)c1ccc(NC(C)=O)cc1 | 34 | -3 | -4 | -11 | -59
NC(=O)C1(N2CCCCC2)CCN(Cc2nc3ccccc3c(=O)[nH]2)CC1 | 0 | -10 | -20 | 3 | -5
COc1cnn(-c2ccc(Br)cc2)c(=O)c1SCc1ccccc1 | 76* | -29 | -14 | -4 | -20
C#CCCCCCCC#CCN(C)C | 36 | 55* | 47 | -4 | 2
COc1ccc(-c2cn(-c3ccc(Cl)cc3)c3[n+]2CCCCC3)cc1 | -33 | -22 | -1 | nt | -2
COc1ccc(N2CCN(C(c3cc(OC)ccc3OC)c3nnnn3CC3CCCO3)CC2)cc1 (stereo not drawn) | 60* | 15 | 51 | -1 | 1
Cc1onc(-c2ccccc2)c1C(=O)NC(=S)Nc1sc2c(c1C#N)CCCC2 | 44 | 7 | -6 | -4 | -75
CCN(CC)C(=O)CSc1nnc(-c2cccnc2)n1CCc1ccccc1 | 61* | -3 | 8 | 3 | 15
Cc1cccc(-n2cc(-c3ccc([N+](=O)[O-])cc3)[nH]c2=S)c1 | 52* | 34 | 15 | -6 | -13
Cc1cc(C)cc(NC(=O)Nc2ccc(N3CCCCC3)cc2)c1 | 23 | -24 | 3 | nt | -10
c1ccc2c(N3CCOCC3)nc(N3CCOCC3)nc2c1 | 51* | 66* | 61 | 2 | -15
C#CCOCCOCCOCCNc1nc(N2CCN(C(=O)[C@H](C)n3cc(CCCN=C(N)N)nn3)CC2)nc(N2CCN(C(=O)[C@H](C)n3cc(CCCN=C(N)N)nn3)CC2)n1 | 15 | 6 | 11 | -5 | 7
O=C(Nc1ccc(F)cc1)N1CCCN(c2ccc(C(F)(F)F)cn2)CC1 | 31 | 83* | 27 | nt | -10
O=C(CCc1c[nH]c2ccccc12)N1CCN(c2ccc(O)cc2)CC1 | 3 | -33 | -5 | -1 | -5
Cc1cc(=O)oc2cc(OCC(=O)N3CCOCC3)ccc12 | 64* | 13 | 13 | -11 | 6
O=C(NC1(C(F)(F)F)N=C2SCCN2C1=O)c1cccnc1 (stereo not drawn) | -3 | -5 | -13 | -1 | 1
Cc1ccc(C(=O)COC(=O)CNC(=O)c2ccc(N3C(=O)c4ccccc4C3=O)cc2)cc1C | 83* | 17 | 18 | -6 | 0
